OvCa metastasis – inhibitors of ovarian cancer cell adhesion and invasion in omental model | 46,000 compounds, 0.1% hits | Potency, µM (titrated, usually from 45.8 µM), without a hit: at the top dose activity change, negative = inhibition, hits mostly inhibitors | SKOV3ip1-GFP adhesion/invasion on 3D omental model, fluorescence;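 further: plate controls were DMSO wells for no effect and tomatine positive control wells for full effect; nearly all actives have a fitted effect of over 65% in size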
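A 3D layer of primary human omental fibroblasts, mesothelial cells, fibronectin and collagen I, grown 48 hr, received SKOV3ip1-GFP cells in serum-free medium plus compounds at 0.36-46 umol/L. After 2 hr RT and 16 hr 37 C, fixed adherent GFP cells were counted; normalized to DMSO and tomatine.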
FH mod – Identification of activators of human fumarate hydratase by quantitative high-throughput screening. Potency, µM (series often up to 79.9 µM), without a hit: at the highest dose activity change, negative = inhibition, actives largely listed as inhibitors. AID 1347055, 2019. 54,000 compounds, 0.22% hits. Fumarate hydratase, mitochondrial (Homo sapiens), P07954. FH coupled MDH/diaphorase resazurin fluorescence, 15 min; further: the screen sought activators but most active calls are inhibition curves; nearly all actives have a fitted effect of over 45% in size
Target sequence (P07954 whole entry, looked up): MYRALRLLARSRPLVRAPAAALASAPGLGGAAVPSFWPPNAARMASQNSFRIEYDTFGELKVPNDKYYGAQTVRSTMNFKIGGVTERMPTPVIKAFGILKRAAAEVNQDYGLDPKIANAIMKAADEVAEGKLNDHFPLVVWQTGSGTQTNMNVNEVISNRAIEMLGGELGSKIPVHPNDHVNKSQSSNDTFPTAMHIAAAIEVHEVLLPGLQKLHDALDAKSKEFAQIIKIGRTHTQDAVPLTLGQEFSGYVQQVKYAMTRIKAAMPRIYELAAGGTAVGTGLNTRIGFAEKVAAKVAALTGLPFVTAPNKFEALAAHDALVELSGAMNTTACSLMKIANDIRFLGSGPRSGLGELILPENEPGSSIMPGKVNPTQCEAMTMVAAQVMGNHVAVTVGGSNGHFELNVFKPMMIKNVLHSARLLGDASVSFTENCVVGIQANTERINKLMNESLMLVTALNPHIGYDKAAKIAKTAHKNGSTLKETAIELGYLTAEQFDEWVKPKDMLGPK
p53null 32C tox – selectivity test: cytotoxicity in p53 null cells, permissive temperature; 55,000 compounds, 0.62% hits; Potency, µM (top dose mostly 46.1 µM), inactives show at the top dose activity change, negative = cytotoxicity, hits mostly cytotoxic; H1299-neo p53 null cells, ATP luminescence, 24 h, 32C;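 further: 0% = DMSO only and -100% = full killing by 100 µM tamoxifen; nearly all actives have a fitted effect of over 55% in size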
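We seeded p53-null H1299-neo cells, incubated them overnight at 37C, and added compounds across a range up to 46 uM. After 24 hours at 32C, ATP reagent was applied for 20 min at room temperature and luminescence recorded.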
NTMT1 inhibitor – NTMT1 methyltransferase inhibition | NTMT1 MTase-Glo SAH luminescence, purified enzyme | 59,000 compounds, 2.5% hits | Q9BV86 | AID 1645870 | Potency, µM (top dose mostly 114 µM), inactives show at the top dose activity change, negative = inhibition, most hits filed as inhibitors;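 further: plate controls were DMSO vehicle for no effect and no enzyme for full effect; nearly all actives have a fitted effect of over 65% in size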
Target sequence (Q9BV86 whole entry, looked up): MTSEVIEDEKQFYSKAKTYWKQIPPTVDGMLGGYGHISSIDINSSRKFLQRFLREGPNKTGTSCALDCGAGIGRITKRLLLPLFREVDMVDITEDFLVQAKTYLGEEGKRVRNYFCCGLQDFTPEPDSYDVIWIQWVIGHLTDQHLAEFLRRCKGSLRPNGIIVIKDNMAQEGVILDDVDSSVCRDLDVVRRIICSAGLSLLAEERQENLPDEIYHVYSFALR
p53null 39C kill – kills p53 null cells at the nonpermissive temperature; 55,000 compounds, 0.97% hits; H1299 p53-null (neo) cells, 39C, ATPlite viability, 24 h; Potency, µM (top dose mostly 46.1 µM), inactives show at the top dose activity, negative = cell killing, hits mostly cytotoxic;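 further: 0% = DMSO only and -100% = full killing by 100 µM tamoxifen; nearly all actives have a fitted effect of over 50% in size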
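Concentration-response (up to 46 uM) was run for 24 h at the nonpermissive 39C on H1299-p53A138V or H1299-neo cells. ATP content was measured with ATPlite luminescence. AC50 values were Hill-modeled after normalizing between DMSO and 100 uM tamoxifen killing.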
* hit, by the source's call; i = inactive; ? = inconclusive; · = not tested or not shown; ! = not confirmed by another sample; [ ] = remark or other dose. Many of the other results were omitted from the sample, so hits are more common in it than they were. The call rests on the fitted dose curve; in most records, active means well fitted curve in the direction sought with a large enough effect; inconclusive means small, poorly fitted or top-dose-only effect, or another doubt; inactive means no such curve, though single readings can be large; an effect the other way counts as inactive or inconclusive. Unless noted, on the % scale 0 is the no-effect control and ±100 the full control effect; potency means the concentration at half of the fitted maximal effect.

SMILES	OvCa metastasis	FH mod	p53null 32C tox	NTMT1 inhibitor	p53null 39C kill
O=C(Cn1nc(-c2ccc(OC(F)(F)F)cc2)ccc1=O)NCCc1ccccc1	·	·	·	11.0%	·
COc1cc2ncnc(Nc3ccc(F)c(Cl)c3)c2cc1OCCCN1CCOCC1	·	-1.5%	·	12.6µM*!	·
CCN(CCNC(=O)Nc1ccccc1Br)c1cccc(C)c1	·	-3.6%	·	6.7%[57.5 µM]	·
COc1cc2c(Nc3ccc(Cl)c(Cl)c3F)ncnc2cc1OCC1C[C@@H]2CN(C)C[C@@H]2C1 (some centres undefined)	·	-24.8%	·	11.2µM*	·
CSc1cccc(Nc2cc(C(=O)NCCc3ccc(Cl)cc3)c3ccccc3n2)c1	i	?	-8.4%	4.6%	?
CCc1ccc(NC(=O)c2ccc(F)c(S(=O)(=O)N(C)C3CCCCC3)c2)cc1	i	-18.8%	26.4%	-6.6%	9.5%
O=C(NCCc1ccccc1Cl)c1ccc2c(c1)nc1n2CCOC1	5.1%	-24.1%	10µM*	1.0%	5.01µM*
COC(=O)c1ccc(O)c2ncccc12	·	·	·	4.3%	·
CCS(=O)(=O)N1CCc2cc(C(=O)NCCc3ccccc3)ccc21	i	-9.9%	-13.4%	89.1µM*	1.5%
COC(=O)Cc1ccc(NC(=S)N2CCN(c3cccc(O)c3)CC2)cc1	·	·	-6.8%	·	·
CCc1ccccc1-c1nc(NCc2ccc(-c3cccnc3)cc2)c2ccccc2n1	·	·	·	14.8%	·
COC(=O)C(Cc1ccc(OCCn2c(=O)sc3cc(C(=O)c4ccccc4)ccc32)cc1)C(=O)OC	·	-4.8%	·	3.7%[57.5 µM]	·
CC(C)(C)C(=O)Nc1ccc(Cl)c(-c2nc3ccccc3[nH]2)c1	-3.5%	-3.7%	0.1%	0.0%	5.7%
COc1cc(N2CCOCC2)ccc1Nc1ncc(Cl)c(Nc2ccccc2NS(C)(=O)=O)n1	·	-20.5%	·	5.8%[57.5 µM]	·
NCCOCCOCCNC(=O)Cc1ccc(Nc2nc(NCc3ccc(F)cc3)nc(NCC3CCCCC3)n2)cc1	·	-2.5%	·	?	·
CCC(C)c1ccc(NC(=O)Cn2cnc3c2c(=O)n(C)c(=O)n3C)cc1 (centres undefined)	·	-2.4%	·	?	·
C=C1CC/C=C(/CO)C(=O)C[C@@H]2[C@@H]1C[C@@]2(C)COC(C)=O	·	-4.0%	·	-6.6%[57.5 µM]	·
O=C(CSc1nnc2[nH]c(=O)cc(-c3ccccc3)n12)Nc1cc(C(F)(F)F)ccc1Cl	-1.6%	?	1.26µM*	?	0.794µM*
CC(=O)Nc1sc2c(c1-c1ccc(N(C)C)cc1)CCNC2	·	·	·	14.1µM*	·
CN1C/C=C/CCOc2cccc(c2)-c2ccnc(n2)Nc2cccc(c2)C1	·	9.9%	·	39.8µM*	·
Nc1ccc2oc(-c3ccccc3Br)nc2c1	2.8%	-5.8%	?	?	12.6µM*
C=CC(C)(C)c1[nH]c2ccccc2c1C1=C(O)C(=O)C(c2c[nH]c3c(CC=C(C)C)cccc23)=C(O)C1=O	·	-5.9%	·	39.8µM*	·
Cc1cccc(OCCCSc2nc(-c3ccc(C(C)(C)C)cc3)nc3cc(=O)[nH]n23)c1C	i	?	43.4%	?	12.6µM*
CCOc1ccc(-c2oc3cc(Cl)ccc3c(=O)c2O)cc1OC	i	4.9%	?	6.9%	15.8µM*
COc1cc(O)c(C(CC(=O)N2CCCC(C)C2)c2ccc(C)cc2)c(OC)c1 (centres undefined)	·	·	·	18.4%	·
SMILES	OvCa metastasis	FH mod	p53null 32C tox	NTMT1 inhibitor	p53null 39C kill
Oc1c(C(Nc2ccccn2)c2ccccc2F)ccc2cccnc12 (centres undefined)	0.8%	-8.7%	?	10.0%	3.98µM*
Cc1ccc(-c2c(C(=O)CCl)n(CCCO)c3ncnc(N)c23)cc1	·	-5.3%	·	3.7%[57.5 µM]	·
Cc1ccc(NC(=O)NCc2ccc3c(c2)CN(C2CCC(=O)NC2=O)C3=O)cc1Cl (centres undefined)	·	·	·	-18.1%	·
Cc1ccc(O)c(-c2n[nH]c3c2C(c2ccccc2F)N(Cc2ccco2)C3=O)c1 (centres undefined)	12.6µM*	?	60.2%	6.6%	8.0%
CC1CCN(CCNC(=O)c2ccc(Cn3c(SCc4ccccc4)nc4cccnc43)cc2)CC1	i	-0.8%	?	?	12.6µM*
O=C(O)Cc1cn(C2OCC(O)C(O)C2O[C@@H]2O[C@H](CO)[C@@H](O)[C@H](O)[C@H]2O)c2ccccc12 (some centres undefined)	·	-0.9%[53.3 µM]	·	7.9%[29.8 µM]	·
O=C(NCCc1ccccc1)c1ccc(CSc2nc3cccnc3n2Cc2ccc(F)cc2)cc1	-9.1%	-21.6%	11.5%	-1.6%	-0.7%
CN(C)C/C=C/C(=O)Nc1ccc(C(=O)Nc2cccc(Nc3ncc(Cl)c(-c4c[nH]c5ccccc45)n3)c2)cc1	·	6.2%	·	50.1µM*!	·
COc1cc2nc(SCC(=O)Nc3ccc(F)cc3)n3nc(CCn4c(C)nc5ccccc54)nc3c2cc1OC	i	-11.8%	12.0%	-9.8%	20µM*
Cc1ccsc1/C=C/C1=NCCCN1C	·	3.4%[53.3 µM]	·	12.6µM*	·
CO[C@H]1C[C@@H]2CC[C@@H](C)[C@@](O)(O2)C(=O)C(=O)N2CCCC[C@H]2C(=O)O[C@H]([C@H](C)C[C@@H]2CC[C@@H](OCCO)[C@H](OC)C2)CC(=O)[C@H](C)/C=C(/C)[C@@H](O)[C@@H](OC)C(=O)[C@H](C)C[C@H](C)/C=C\C=CC=C1C	·	·	·	13.4%	·
O=S(=O)(Nc1cc(F)ccc1F)c1ccc2[nH]c3c(c2c1)CCCCC3	?	?	28.9%	?	10.2%
Cc1ccc(NC(=O)c2nc(S(=O)(=O)Cc3ccc(F)cc3)ncc2Cl)cc1C	11.2µM*	-3.5%	20µM*	8.4%	?
COc1ccc(CCN2CCN(CCCc3ccccc3)CC2)cc1OC	-2.0%	3.0%	·	89.1µM*!	·
O=C1c2ccccc2C(=O)C1c1ccnc2ccccc12	·	·	?	·	15.8µM*
COc1ccc(C2=N[C@@H](c3ccc(Cl)cc3)[C@@H](c3ccc(Cl)cc3)N2C(=O)N2CCNC(=O)C2)c(OC(C)C)c1	·	-7.2%	·	1.5%[57.5 µM]	·
O=C(Nc1ccc(Br)cc1F)N1CCC(CN2CCCC2)CC1	i	-11.9%	0.9%	-6.8%	1.6%
COc1cncc(NC(=O)c2cccs2)c1	·	·	·	3.2%[57.5 µM]	·

Compound activity: PubChem, National Center for Advancing Translational Sciences (NCATS)
